# Screening results: PubChem, several laboratories
# Most compounds without a hit are left out; they make up all but 3.9% or so of the library.
# CR mimetic SO – yeast age-related superoxide inhibition as caloric restriction mimetic | 330,000 tested, 0.18% active | superoxide response (% of plate mean), % at 10 µM | S. cerevisiae aged cells, superoxide DHE fluorescence; hits give low values | AID 2690;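 active means superoxide response under a set limit, about three screen SD below normal, cut at about 65% in these data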;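 further: yeast aged for seven days with compound at 30 °C before DHE staining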
# PLCb3 inh – inhibitors of human phospholipase C beta3 | 370,000 tested, 0.18% active | Purified PLC-beta3, fluorogenic substrate, fluorescence | inhibition, % at 12.2 µM
# sPLA2-III inh – Blocks human group III sPLA2 activity; inhibition, % at 12.2 µM; QFRET BODIPY PC-A2 liposome hydrolysis, fluorescence; 370,000 tested, 0.56% active; AID 743126; Q9NZ20;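 active means inhibition above mean plus 3 SD of compounds lying within the high and low control bounds, cut at about 19% in these data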
# PLC-gamma1 inh – PLC-gamma1 (human) inhibition, primary screen. AID 720700. P19174. purified PLC-gamma1, fluorogenic substrate, fluorescence. 370,000 tested, 0.84% active. inhibition, % at 12.2 µM; in the data active means inhibition above about 9.5%
# Target sequence (P19174 whole entry, looked up): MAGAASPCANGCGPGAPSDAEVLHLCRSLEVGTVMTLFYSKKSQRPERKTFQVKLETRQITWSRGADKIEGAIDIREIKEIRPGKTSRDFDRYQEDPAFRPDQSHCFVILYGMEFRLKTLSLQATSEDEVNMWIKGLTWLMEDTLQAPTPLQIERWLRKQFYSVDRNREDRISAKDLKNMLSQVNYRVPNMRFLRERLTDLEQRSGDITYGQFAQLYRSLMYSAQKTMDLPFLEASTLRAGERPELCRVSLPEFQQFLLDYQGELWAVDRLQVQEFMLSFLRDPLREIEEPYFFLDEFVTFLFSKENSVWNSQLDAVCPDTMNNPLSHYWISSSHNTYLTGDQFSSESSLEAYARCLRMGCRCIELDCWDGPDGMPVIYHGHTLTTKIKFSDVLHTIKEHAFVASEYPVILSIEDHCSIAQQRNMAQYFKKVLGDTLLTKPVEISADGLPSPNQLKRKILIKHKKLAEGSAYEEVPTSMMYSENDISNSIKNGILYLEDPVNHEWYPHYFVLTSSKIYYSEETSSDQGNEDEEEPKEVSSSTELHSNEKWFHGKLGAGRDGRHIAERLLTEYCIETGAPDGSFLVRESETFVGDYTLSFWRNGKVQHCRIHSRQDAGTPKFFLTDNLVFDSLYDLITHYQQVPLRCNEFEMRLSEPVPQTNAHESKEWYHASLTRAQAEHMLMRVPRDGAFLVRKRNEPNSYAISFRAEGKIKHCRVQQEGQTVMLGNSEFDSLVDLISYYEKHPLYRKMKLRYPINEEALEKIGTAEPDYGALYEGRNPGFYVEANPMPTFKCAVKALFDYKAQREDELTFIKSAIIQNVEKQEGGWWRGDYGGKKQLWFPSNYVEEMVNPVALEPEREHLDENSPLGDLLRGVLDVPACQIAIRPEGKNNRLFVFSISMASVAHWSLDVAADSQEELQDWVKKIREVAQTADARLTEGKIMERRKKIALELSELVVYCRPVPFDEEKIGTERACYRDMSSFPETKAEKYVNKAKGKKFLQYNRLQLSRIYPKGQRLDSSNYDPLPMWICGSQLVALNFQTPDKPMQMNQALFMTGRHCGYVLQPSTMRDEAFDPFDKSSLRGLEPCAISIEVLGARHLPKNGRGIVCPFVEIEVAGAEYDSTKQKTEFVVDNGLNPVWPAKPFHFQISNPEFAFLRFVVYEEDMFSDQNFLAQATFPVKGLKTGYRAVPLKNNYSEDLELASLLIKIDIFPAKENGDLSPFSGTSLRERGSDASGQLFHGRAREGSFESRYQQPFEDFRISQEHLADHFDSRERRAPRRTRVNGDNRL
# HIF act – HIF pathway transcriptional activation | U2OS HRE-luciferase reporter, luminescence; normalized: DMSO 0%, desferrioxamine 100% | activation, % at 7.5 µM (by protocol) | 300,000 tested, 0.32% active | AID 1910;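 active means mean activation of at least 10% of the iron chelator positive control signal, with at least half of replicates also reaching 10%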
# AHR activator – human AHR activation; AID 2796; 320,000 tested, 2.5% active; P35869; AHR-responsive luciferase reporter cells, luminescence; activation, % at 5 µM; in the data active means activation above about 47%
# PLCg1 ctr – inhibits human PLC-gamma1 in PLC-beta3 counter-screen. inhibition, % at 12.3 µM. 3,300 tested, 3.1% active. purified PLC-gamma1, fluorogenic substrate, fluorescence. shares compounds with PLC-gamma1 inh; in the data active means inhibition above about 9.5%
# PLCb3 confirm – confirmation of human PLC-beta3 inhibitors; 3,300 tested, 1% active; inhibition, % at 12.3 µM; purified PLC-beta3, fluorogenic substrate fluorescence; shares compounds with PLC-gamma1 inh
# Numbers stand for hits; 0 = inactive; - = not tested or not shown. Unless noted, no stated cut-off is given here; in the data, active means inhibition above about 11%; inactive means the rest.
SMILES,CR mimetic SO,PLCb3 inh,sPLA2-III inh,PLC-gamma1 inh,HIF act,AHR activator,PLCg1 ctr,PLCb3 confirm
CCN(CC)S(=O)(=O)c1cc([N+](=O)[O-])ccc1NNC(=O)Nc1ccccc1OC,0,0,0,10,0,0,0,0
Cn1cc(C(=O)NC2C3CC4CC(C3)CC2C4)cn1 (stereo not given),0,0,0,12,0,0,0,0
CCCCNCCCOc1cc(Cl)ccc1Cl,0,11,0,0,0,0,0,0
COc1cc(/C=N/NC(=O)c2ccc(C)nc2)cc([N+](=O)[O-])c1O,0,0,0,9.9,0,0,0,0
O=C(O)c1ccc(C(=O)c2cc([N+](=O)[O-])cc([N+](=O)[O-])c2)cc1,-,0,0,0,-,-,-,-
O=C1NC[C@H](Cc2ccccc2)N(C[C@H]2CCCN2C[C@H](Cc2ccccc2)N2C[C@H](Cc3ccccc3)N(CC3CCCCC3)C(=O)C2=O)C1=O,-,0,0,13.8,-,-,0,0
O=c1cccccc1NCc1ccccc1,0,0,0,0,0,0,-,-
COC(=O)c1cc(-c2cccc3c2sc2ccccc23)c(=O)n2c1CCC2,-,0,0,41,-,-,0,0
CCCCCCCC(=O)Nc1ccc(S(=O)(=O)Nc2nccs2)cc1,0,0,0,26,0,0,0,0
NC(=O)c1ccc(NCCc2cccs2)cc1,-,0,0,0,-,-,-,-
CCOc1cc(NC(=O)C(C)C)c(OCC)cc1NC(=O)Nc1ccccc1,0,0,0,0,0,0,-,-
COc1ccc(C(c2nnnn2Cc2cccs2)N2CCN(c3ccccc3F)CC2)cc1OC (stereo not given),0,14,0,11,0,0,0,0
Cc1onc(-c2ccccc2)c1NC(=O)N(CCC#N)Cc1cccs1,0,0,0,10.0,0,0,0,0
COC(=O)[C@]12C[C@H](CC(=O)N3CCCC3)C(=O)N(Cc3cccc4ccccc34)C1=C[C@H](C(C)(C)C)O[C@@H]2C,-,0,0,0,-,-,-,-
Cc1cc(C)cc(NC(=O)c2cccn2-c2ncc(C(F)(F)F)cc2Cl)c1,0,0,0,13,0,0,0,0
Cc1ccccc1CN1C(=O)c2ccccc2C1c1nnnn1Cc1ccccc1 (stereo not given),-,0,0,0,-,-,-,-
COc1ccc(/C=C2\CC3(OC(=O)c4cccc(F)c4)CCCN2C3)cc1 (stereo not given),-,0,0,0,-,-,-,-
CCOC(=O)Nc1n[nH]c(NC(=O)OCC)c1[N+](=O)[O-],0,0,0,0,0,0,-,-
O=C1CCCN2N=C(SCC(=O)N3N=C(c4ccc(Br)cc4)CC3c3ccc(F)cc3)SC2=N1 (stereo not given),0,0,0,14.5,0,0,0,0
C=CCOc1ccc(CNCC2CCCO2)cc1 (stereo not given),0,0,0,0,0,0,-,-
Cc1ccc(OCc2nc(C#N)c(NCCCn3ccnc3)o2)cc1,0,0,0,0,0,0,-,-
COc1ccc([N+](=O)[O-])cc1N1C(=O)c2cccnc2C1=O,0,0,0,0,0,0,-,-
Cc1ccc(CN2CC(C(=O)N(CC(C)C)c3c(N)n(Cc4ccccc4)c(=O)[nH]c3=O)CC2=O)cc1 (stereo not given),-,0,0,10,-,-,0,0
CC1(C(=O)NS(=O)(=O)Cc2cccc(Cl)c2)CCN1C(=O)C1CCCCC1 (stereo not given),-,0,0,0,-,-,-,-
O=C(NCc1ccc(F)cc1)c1cc2c(s1)CCCC2,0,15,0,16,0,0,0,11
SMILES,CR mimetic SO,PLCb3 inh,sPLA2-III inh,PLC-gamma1 inh,HIF act,AHR activator,PLCg1 ctr,PLCb3 confirm
CCNC(=O)C1(C)CCCN(C(=O)c2cccnc2Oc2ccccc2)C1 (stereo not given),-,0,0,0,-,-,-,-
COCC(=O)N(C)[C@H]1C[C@H]2c3[nH]c4cccc(-c5cccc(F)c5)c4c3CCN2C(=O)[C@H]1[C@H](C)O,-,0,0,0,-,-,-,-
O=c1cc(-c2ccc(Cl)cc2)[nH]c2ccccc12,0,-,-,-,0,0,-,-
O=C(NCc1ccccc1)C(c1cc2ccccc2o1)n1c(=O)c(-c2ccccc2)nc2ccccc21 (stereo not given),-,0,0,0,-,-,-,-
CN(CC(=O)N1CCN(Cc2ccccc2)CC1)S(=O)(=O)c1cccc2nsnc12,0,0,0,11.5,0,0,0,0
COC(=O)[C@]12C[C@H](CC(=O)NCCC(C)C)C(=O)N(CCC3=CCCCC3)C1=C[C@H](C(C)C)O[C@@H]2C1CC1,-,0,0,0,-,-,-,-
COc1ccc(-c2cc3c(=O)n(CC(=O)N4CCCCC4)ncn3n2)cc1,0,0,0,0,0,0,-,-
CCC1CCc2sc(C(=O)NNC(=O)c3ccncc3)cc2C1 (stereo not given),0,0,0,0,0,0,-,-
COc1ccc(OC)c(S(=O)(=O)N2CCCC(C(=O)NCCN3CCOCC3)C2)c1 (stereo not given),0,0,0,0,0,0,-,-
Cc1ccccc1CN1CCCCC(NC(=O)c2ccc(-c3ccccc3)cc2)C1=O (stereo not given),-,0,0,11.9,-,-,0,0
Nn1cnnc1SCC(=O)N(C1CCCCC1)C1CCCCC1,0,0,0,11,0,0,0,0
O=C(NCc1ccc2c(c1)OCO2)C1COc2ccccc2O1 (stereo not given),0,0,0,11,0,0,0,0
C/C(=N/O)c1ccccn1,0,0,0,0,0,0,-,-
O=C(O)c1cc([N+](=O)[O-])ccc1N1CCCCC1,0,0,0,0,0,0,-,-
CC(C)CC(=O)OCc1cn(-c2ccccc2)nn1,0,0,0,15,0,0,0,0
COc1cccc(CC(=O)O[C@@H]2CCC[C@@]3(C(=O)N(Cc4ccccc4)c4ccccc43)[C@H]2NC(=O)CCc2ccccc2)c1,-,0,0,0,-,-,-,-
COC(=O)C1CCN(C(=O)CSc2nnc(-c3ccccc3)o2)CC1,0,0,0,0,0,0,-,-
Cc1cc(C(=O)N/N=C/c2ccc(O)c([N+](=O)[O-])c2)n[nH]1,0,0,0,10.4,0,0,0,0
O=C(CCNc1n[nH]c(=O)[nH]c1=O)N1CCOCC1,0,0,0,14,0,0,0,0
CCN(C(=O)CSc1nnc(NCc2ccccc2)s1)C1CCS(=O)(=O)C1 (stereo not given),0,0,0,12,0,0,0,0
CC(C)NC(=O)C1(C)CCCN1Cc1ccccc1C#N (stereo not given),-,0,0,11,-,-,0,0
CC(C)CNC(=O)C1(C)CCCCCN1C(=O)c1cc2ccccc2s1 (stereo not given),-,0,0,14,-,-,0,0
